Source: PubChem (The Scripps Research Institute Molecular Screening Center)
Rows were chosen to be rich in hits. Some 3.5% of all compounds tested hit in one or more screens of this group.
MITF primary = MITF inhibitors, primary screen, biochemical, AlphaScreen, human; AlphaScreen MITF homodimerization, bead proximity signal; actives 0.91% (n = 650,000); inhibition, % at 2.6 µM; Microphthalmia-associated transcription factor (Homo sapiens), O75030; AID 1259374, 2018; in the data active = inhibition above about 50%;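 note: 0% = vehicle wells with protein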
Target sequence (O75030 whole entry, looked up): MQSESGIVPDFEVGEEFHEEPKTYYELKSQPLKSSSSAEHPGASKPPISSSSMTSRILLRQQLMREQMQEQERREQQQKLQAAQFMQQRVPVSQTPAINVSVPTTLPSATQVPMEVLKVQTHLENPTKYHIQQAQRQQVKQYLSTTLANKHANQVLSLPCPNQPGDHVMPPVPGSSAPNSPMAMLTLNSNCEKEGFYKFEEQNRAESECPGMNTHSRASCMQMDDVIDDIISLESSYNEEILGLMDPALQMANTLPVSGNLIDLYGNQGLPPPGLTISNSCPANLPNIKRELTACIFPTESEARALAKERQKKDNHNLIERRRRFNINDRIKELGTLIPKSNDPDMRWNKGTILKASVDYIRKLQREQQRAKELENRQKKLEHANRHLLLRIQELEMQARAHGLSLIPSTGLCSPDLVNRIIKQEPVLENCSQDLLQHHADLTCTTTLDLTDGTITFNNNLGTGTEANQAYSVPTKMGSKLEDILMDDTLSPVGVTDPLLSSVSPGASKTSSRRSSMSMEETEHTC
FBW7 activator = FBW7 E3 ligase activators, primary screen, biochemical, AlphaScreen, human. actives 0.13% (n = 650,000). normalized activity (activation), % at 26.1 µM. AlphaScreen FBW7–phospho-cyclin E peptide binding, activator screen; in the data active = normalized activity above about 1.9%;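 note: purified mutant Fbw7 with reduced substrate affinity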
TEAD-YAP block = TEAD-YAP interaction inhibition, primary screen, TEAD-YAP interaction inhibitor project, luminescence, HEK-TIYL cells. TEAD-Gal4/YAP UAS-luciferase luminescence. inhibition, % at 9.12 µM. actives 1.4% (n = 640,000). AID 1259422, 2018; in the data active = inhibition above about 32%;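 note: 0% = median of test compound wells and 100% = reference inhibitor wells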
GPR151 activ = activators of human GPR151, primary screen, cell-based, PathHunter beta-arrestin, luminescence; G-protein coupled receptor 151 (Homo sapiens), Q8TDV0; PathHunter beta-arrestin GPR151 cells; activation, % at 11.2 µM; actives 1% (n = 650,000); AID 1508602, 2020; in the data active = activation above about 4.9%;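 note: 0% = median of compound wells and 100% = cells with positive control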
Starred values were filed as active, the others as inactive; ! = not active in a repeat.

SMILES | MITF primary | FBW7 activator | TEAD-YAP block | GPR151 activ
CCCCOc1ccc(CSCCN=C(N)N)cc1 | 7 | 0 | 17 | 0
CC(C)(C)NC(=O)CCN1C(=O)/C(=C\c2ccco2)SC1=S | 5 | 0 | -11 | 0
N#C/C(=C/c1ccccc1O)C(=O)Nc1ccc(O)cc1 | 3 | 0 | 71* | -7
CCN1C=C/C(=C/c2cccc[n+]2C)c2ccccc21 | -5 | 0 | 82* | 0
Cc1nc2ncccn2c1-c1csc(Nc2ccc(Cl)cc2)n1 | -2 | 0 | 54* | -1
COc1ccc(Cl)cc1NC(=O)C(F)(F)F | 13 | 1 | 9 | 0
CC[n+]1c(-c2ccc(C)cc2)csc1Nc1c(C)cc(C)cc1C | 22 | 0 | 5 | 3
CCN(CC)c1nc(Nc2ccc3c(c2)OCO3)nc(N2CCC(N3CCOCC3)CC2)n1 | 15 | 0 | 11 | -2
CCCCCCCNC(=O)COc1ccc2c(c1)C(=O)CC(C)(C)O2 | -12 | 0 | 3 | 1
CCOc1ccc(OCC(=O)Nc2ccccc2CC)cc1 | 2 | 0 | -8 | -1
Cc1nc(NC(=O)c2ccccc2F)sc1C(=O)O | 18 | 1 | 5 | -6
COc1ccc(Nc2oc(COc3cccc(C)c3)nc2C#N)cc1 | -11 | 0 | -54 | 0
CNC(=O)/C(C#N)=C/c1cc(C)n(-c2ccc(F)cc2)c1C | 10 | -1 | 71* | 0
CC(C)n1cnc2c(NC3CCN(Cc4ccccc4)CC3)nc(NCc3cccnc3)nc21 | 16 | 0 | 76* | -2
NS(=O)(=O)c1ccc(CCNc2ncnc3sc(-c4ccccc4)cc23)cc1 | 1 | 0 | 42* | -2
CCOC(=O)c1[nH]c(C)c(C(=O)Nc2cc(F)ccc2F)c1C | 15 | 0 | 42* | 0
CCN=c1scc(-c2ccccc2F)n1/N=C/c1ccc2c(c1)OCCO2 | 14 | 0 | 51* | -8
O=C(Nc1ccc(F)cc1F)NC1(C(=O)N2CCCCC2)CCCCC1 | 10 | 0 | -1 | 0
O=C(CCl)NCCOc1ccccc1 | -9 | 0 | 36* | 0
COc1cc(OC)c(OC)cc1CN1CCN(C2CCCC2)CC1 | 18 | 0 | -1 | -1
Cn1cnnc1-c1ccc(Nc2ncc(F)c(-c3cc(F)cc(N4CCOCC4)c3)n2)cc1 | 19 | 0 | 72* | 4
Cc1ccc(C)c(Nc2nc(NCCN(C)C)nc3nccnc23)c1 | -11 | 2.1* | -4 | -2
COc1ccc2c(c1)C(C)=CC(C)(C)N2C(=O)CCl | -5 | 0 | 35* | 1
Cc1cccc(OCC(=O)Nc2cc3c(C)cc(=O)oc3cc2C)c1 | -2 | 0 | 4 | -1
CCc1cc2c(NCc3ccccc3)ncnc2s1 | -21 | 0 | 17 | 2
SMILES | MITF primary | FBW7 activator | TEAD-YAP block | GPR151 activ
C/C(=N\NC(=O)c1cc(-c2cccnc2)nc2ccccc12)c1ccccc1O | 6 | 0 | 41* | 2
O=C(CN1CCN(C(=O)c2ccco2)CC1)Nc1ccccc1F | 2 | 0 | -1 | 0
CCOC(=O)c1c(N)sc(C(=O)NC2CCCCC2)c1C | 0 | 0 | 70* | -6
COCCn1c(C)cc(C(=O)COC(=O)c2ccccc2Br)c1C | 7 | 0 | 82* | -6
COc1ccc(C2Oc3c(OC)cccc3C3CC(c4cccc(OC)c4)=NN32)cc1 (stereo unspecified) | 0 | 0 | 44* | -1
COc1cc(C(=O)Nc2ncc(Cc3ccccc3)s2)cc(OC)c1OC | 3 | 0 | 53* | 2
COc1cc(Nc2nccn3c(-c4ccc(N(C)C)cc4)cnc23)cc(OC)c1OC | 13 | -1 | 55* | 3
O=C(Nc1cc(=O)[nH]c(=O)[nH]1)c1cccc(Cl)c1 | -5 | 0 | 40* | -2
COc1cc(NS(=O)(=O)c2ccc3[nH]c4c(c3c2)CCCC4)cc(OC)c1OC | 6 | 0 | 55* | 1
CCCCNc1ncnc2c1cnn2-c1ccc(Cl)cc1 | 0 | 0 | -54 | 1
O=C(O)CC(NC(=O)C12CC3CC(CC(C3)C1)C2)c1ccc(Cl)cc1 (stereo unspecified) | 1 | 0 | 12 | 2
CC1CCC(N2CCN(Cc3ccc(F)cc3)CC2)CC1 (stereo unspecified) | 34 | 0 | -3 | 0
O=C1c2ccccc2-c2onc3c(N4CCOCC4)cc(NCCN4CCCC4)c1c23 | 61* | 0 | -42 | -1
CCOC(=O)c1c(NC(=O)CSc2nnc(CNC(=O)c3ccco3)n2-c2cccc(C)c2C)sc2c1CCC2 | 5 | 0 | 6 | -1
Cc1ccc(C2C(C#N)=C(SCC(=O)Nc3cccc(C)c3C)NC3=C2C(=O)CCC3)o1 (stereo unspecified) | -12 | 0 | 64* | 1
O=C(NCCc1ccccc1)c1cc(F)c(F)cc1Cl | 6 | 1 | 34* | -2
O=c1[nH]cc(F)c(=O)[nH]1 | 12 | 0 | 35*! | 3
O=C(CCC(=O)c1ccccc1)NC1=NCCS1 | 0 | 0 | 9 | 1
Cc1ccc(CN2CCN(C(=O)c3ccccc3F)CC2)cc1 | 40 | 0 | -1 | 3
Cc1c(Cl)cccc1NC(=O)c1sc2ncn(CC(=O)N3CCCC(C)C3)c(=O)c2c1C (stereo unspecified) | 12 | 0 | 4 | 0
Cc1cc(=O)oc2cc(OCc3ccc(C(=O)NNC(=O)c4ccccc4)cc3)ccc12 | 6 | 0 | 1 | -1
COc1ccc(NC(=O)Nc2cc(C)ccn2)cc1 | 6 | 0 | 41* | -3
O=C(CSc1nc(-c2ccc(Br)cc2)cn1-c1ccccc1F)c1cccs1 | 9 | 0 | 3 | 2
COc1cc(NC(=O)c2cccc(-n3cc(NC(=O)Nc4ccccc4)cn3)c2)cc(OC)c1OC | 1 | 0 | 37* | 0
Nc1ccc2nc(NC(=O)c3ccc(Cl)cc3Cl)sc2c1 | 1 | 0 | 70* | -7
COc1ccc(Nc2cc(-c3cncc(-c4ccc(OC)cc4)c3)nc(C)n2)cc1 | 7 | 0 | -4 | 2
O=C1c2cccc3cccc(c23)C(=O)N1CCN1CCN(S(=O)(=O)c2ccc(I)cc2)CC1 | -4 | 0 | -15 | 0
CC1(CCC(=O)NC2CCCc3ccccc32)CCC(=O)N1 (stereo unspecified) | 6 | 0 | -8 | 0
COc1ccc(OCC(=O)NNC2CC(=O)N(c3ccccc3)C2=O)cc1 (stereo unspecified) | 8 | 0 | 3 | -1
CCN(CC)c1ccc(/C=N/NC(=O)c2nnn(-c3nonc3N)c2CN(C)C)c(O)c1 | -8 | 0 | 13 | 0
